# Where “and” joins values, the source holds several entries; their conditions need not be identical. Equal values may be shown once. Inconclusive results are not listed. Where a call stands in place of a potency, no number is given. A structure can be active in one record and inactive in another. Calls of active or inactive are those of the source. Calls follow the shape of the dose curve; as a rule, active = well fitted cell-killing curve with a large enough effect in the repeat runs; inconclusive = weak or mixed curves, or effect the other way; inactive = flat fitted curve, though single readings scatter.
# Assay: qHTS assay to identify small molecule that activate the aryl hydrocarbon receptor (AhR) signaling pathway - cell viability counter screen (AID 743086); also: nearly all actives have a fitted effect of over 45% in size
# Conditions: HepG2-AhR-luc viability, CellTiter-Fluor, 24 h; series mostly up to 70.3 µM
# Excerpt: U.S. Tox21 Program National Center for Advancing Translational Sciences [NCATS] NIH Chemical Genomics Center [NCGC] U.S. Environmental Protection Agency [EPA] National Institutes of Environmental Health Sciences [NIEHS] National Toxicology Program [NTP] U.S. Food and Drug Administration [FDA] Tox21 Assay overview: The Aryl hydrocarbon Receptor (AhR), a member of the family of basic helix-loop-helix transcription factors, is crucial to adaptive responses to environmental changes. AhR mediates cellular responses to environmental pollutants such as aromatic hydrocarbons through induction of phase I and II enzymes but also interacts with other nuclear receptor signaling pathways A cell based HepG2-AhR-luc assay (HG2L7.5c1 cell line, developed by Dr. Michael S. Denison, University of California at Davis) was used to assess the activation of AhR. HepG2 (human hepatocellular carcinoma) cells were stably transfected with an Ah receptor-responsive firefly luciferase reporter gene plasmid containing 20 dioxin responsive elements and luciferase reporter gene. Increased luciferase activity can be used to identify the compounds that induce AhR activation. The cytotoxicity of the compounds screened against the HepG2-AhR-luc cell line was tested in parallel by measuring the cell viability using CellTiter-Fluor assay in the same wells.
# Tox21 Assay Protocol Summary: 4000 cells in 5 uL/well were dispensed into white wall/solid bottom 1536-well plates using a Multidrop Combi (Thermo Fisher Scientific Inc., Waltham, MA) dispenser. After the assay plates were incubated at 37C for 5 h, 23 nL of compound or DMSO vehicle was transferred to the assay plates by a pintool station (Kalypsys, San Diego, CA). The plates were incubated at 37C for 24 hr. For cell viability measurement, 1 ul/well of CellTiter-Fluor reagent (Promega, Madison, WI) was added into the assay plates using a Flying Reagent Dispenser (FRD) (Aurora Discovery, CA),and then the assay plates were incubated at 37C for 30 min. The fluorescence intensity in the plates was measured using a ViewLux plate reader (PerkinElmer, Shelton, CT), followed by the addition of 4 uL of ONE-Glo Luciferase Assay reagent (Promega) using an FRD (Aurora Discovery). After the assay plates were incubated at room temperature for 30 min, luminescence intensity was measured using a ViewLux plate reader (Perkin Elmer).
# Potency is read from the fitted curve at half-maximal effect.
row,Structure (SMILES),Potency
1,CC(C)C(O)(c1ccc(OC(F)(F)F)cc1)c1cncnc1 (stereo not given),inactive
2,CCn1cc(C(=O)O)c(=O)c2cc(F)c(N3CCNCC3)cc21,inactive
3,CCOC(=O)c1ccc(I)cc1,inactive
4,Oc1cccc(O)c1O,inactive
5,COc1ncnc(NS(=O)(=O)c2ccc(N)cc2)c1OC,inactive
6,Cc1ccc2c(Br)cc(Br)c(O)c2n1,inactive
7,O=C(O)c1cccc(-c2noc(-c3ccccc3F)n2)c1,inactive
8,CCCC(=O)C(=O)O,inactive
9,O=C(O)C[C@H](NC(=O)OCc1ccccc1)C(=O)O,inactive
10,O=C(Nc1cccc2c(=O)cc(-c3nn[nH]n3)oc12)c1ccc(OCCCCc2ccccc2)cc1,inactive
11,CN1C(=O)OC(C)(C)C1=O,inactive
12,C=CCc1ccccc1OCC(O)CNC(C)C (stereo not given),inactive
13,CCC(=O)C1CC(C(C)C)CC=C1C (stereo not given),inactive
14,CCCCCC#CC(=O)OC,inactive
15,O=C(Cn1ccnc1[N+](=O)[O-])NCCO,inactive
16,CCC(C)(C)OC,inactive
17,C[C@@H]1CC(=O)NN=C1c1ccc(NN=C(C#N)C#N)cc1,26.6 µM (active)
18,CCOC(=O)OC(C)OC(=O)[C@@H]1N2C(=O)[C@@H](NC(=O)[C@H](N)c3ccccc3)[C@H]2SC1(C)C (stereo not given in full),inactive
19,CCN(CC)CCNC(=O)COc1ccc(OC)cc1,inactive
20,Cc1ccccc1N=C(N)Nc1ccccc1C,inactive

row,Structure (SMILES),Potency
1,CC[C@]1(O)C[C@H]2CN(CCc3c([nH]c4ccccc34)[C@@](C(=O)OC)(c3cc4c(cc3OC)N(C=O)[C@H]3[C@@](O)(C(=O)OC)[C@H](OC(C)=O)[C@]5(CC)C=CCN6CC[C@]43[C@@H]65)C2)C1,inactive
2,C[C@]12CC[C@@H]3c4ccc(O)cc4CC[C@H]3[C@@H]1CC[C@@H]2OC(=O)CCC1CCCC1,inactive
3,CCOC(C)=O,inactive
4,O=Cc1c2ccccc2c(Cl)c2ccccc12,inactive
5,Clc1cc(Cl)nc(Cl)n1,inactive
6,CCC1CO1 (stereo not given),inactive
7,CCCCCCCCN,inactive
8,CCCCCC[C@@H](O)C/C=C\CCCCCCCC(=O)OCC(O)CO (stereo not given in full),inactive
9,CC(C)COCC(CN(Cc1ccccc1)c1ccccc1)N1CCCC1 (stereo not given),inactive
10,CC(C)c1nc(CN(C)C(=O)N[C@H](C(=O)N[C@@H](Cc2ccccc2)C[C@H](O)[C@H](Cc2ccccc2)NC(=O)OCc2cncs2)C(C)C)cs1,inactive and 13.3 µM (active)
11,CC(=O)OCC(=O)NCCCOc1cccc(CN2CCCCC2)c1,inactive
12,CC1(C)S[C@@H]2[C@H](NC(=O)C(c3ccccc3)S(=O)(=O)O)C(=O)N2[C@H]1C(=O)O (stereo not given in full),inactive
13,CC(=O)OCCN(CCOC(C)=O)c1ccc(N=Nc2ccc([N+](=O)[O-])cc2C#N)cc1,inactive
14,CC(C)(C)C(=O)C(=O)O,inactive
15,COc1cc(C(=O)NCCCCCC(=O)O)cc(OC)c1OC,inactive
16,CCCCCCC(C)(C)C(=O)O,inactive
17,Cc1ccco1,inactive
18,O=[N+]([O-])c1cc(C2CCCCC2)c(O)c([N+](=O)[O-])c1,30.5 µM (active)
19,CC1=C(Br)C(=O)C(Br)=C/C1=C(/c1ccccc1S(=O)(=O)O)c1cc(Br)c(O)c(Br)c1C,18.6 µM (active)
20,O=C1C(=O)c2ccccc2C(O)=C1C1CCC(c2ccc(Cl)cc2)CC1 (stereo not given),inactive

# Reference: PubChem BioAssay (Tox21)
